# The full data set covers some 8,800 targets. This sample favours those with a hit. About 0.5% of all pairs of compound and target were hits. Values without a mark were called inactive.
# Assays:
# Assay in all cases: log2 fold change, soluble protein after heating vs DMSO (PISA); higher = thermal stabilisation; K562 lysate, 10 uM; active = over 0.2 and 3.5 SD of the protein, either way, in both replicates (recomputed)
# nilotinib = compound: Cc1cn(-c2cc(NC(=O)c3ccc(C)c(Nc4nccc(-c5cccnc5)n4)c3)cc(C(F)(F)F)c2)cn1 [nilotinib]
# Outline: (§1)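 Following dounce homogenisation of K562 pellets in PBS pH 7.4 with 1 mM MgCl2, crude extract at 1 mg/mL protein was incubated for 30 min with 10 μM compound. Aliquots were then heated for 3 min over 48°C-58°C and pooled, NP-40 was added to 0.5% at 4°C, and soluble protein was recovered as the supernatant at 21,000xg for 90 min. Channel-sum-equalised TMTpro 16plex LC-MS/MS quantified this protein. Each value, from duplicates, is a log-two fold change in thermal stability relative to solvent controls.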
# [1] = compound: Cc1nc(Nc2n[nH]c3c2CN(C(=O)N[C@H](CN(C)C)c2ccccc2)C3(C)C)c2sccc2n1
# Outline: as §1
# dasatinib = compound: Cc1nc(Nc2ncc(C(=O)Nc3c(C)cccc3Cl)s2)cc(N2CCN(CCO)CC2)n1 [dasatinib]
# Outline: as §1
# [2] = compound: Cc1ncc(-c2ccnc(Nc3ccc(S(C)(=O)=O)cc3)n2)n1C(C)C
# Outline: as §1
# [3] = compound: Cn1cc(-c2ccc3c(c2)CCN3C(=O)Cc2cccc(C(F)(F)F)c2)c2c(N)ncnc21
# Outline: as §1
# quisinostat = compound: Cn1cc(CNCC2CCN(c3ncc(C(=O)NO)cn3)CC2)c2ccccc21 [quisinostat]
# Outline: as §1
# tipifarnib = compound: Cn1cncc1[C@@](N)(c1ccc(Cl)cc1)c1ccc2c(c1)c(-c1cccc(Cl)c1)cc(=O)n2C [tipifarnib]
# Outline: as §1
# [4] = compound: NC(=O)Nc1cc(-c2cccc(F)c2)sc1C(=O)N[C@H]1CCCNC1
# Outline: as §1
# [5] = compound: NC(=O)c1cnc(N[C@@H]2CCCC[C@@H]2N)nc1Nc1cccc(-n2nccn2)c1
# Outline: as §1
# [6] = compound: NC1(c2ccc(-c3nc4ccn5c(=O)[nH]nc5c4cc3-c3ccccc3)cc2)CCC1
# Outline: as §1
# Sequence of UniProt Q09472 (Q09472 whole entry, looked up): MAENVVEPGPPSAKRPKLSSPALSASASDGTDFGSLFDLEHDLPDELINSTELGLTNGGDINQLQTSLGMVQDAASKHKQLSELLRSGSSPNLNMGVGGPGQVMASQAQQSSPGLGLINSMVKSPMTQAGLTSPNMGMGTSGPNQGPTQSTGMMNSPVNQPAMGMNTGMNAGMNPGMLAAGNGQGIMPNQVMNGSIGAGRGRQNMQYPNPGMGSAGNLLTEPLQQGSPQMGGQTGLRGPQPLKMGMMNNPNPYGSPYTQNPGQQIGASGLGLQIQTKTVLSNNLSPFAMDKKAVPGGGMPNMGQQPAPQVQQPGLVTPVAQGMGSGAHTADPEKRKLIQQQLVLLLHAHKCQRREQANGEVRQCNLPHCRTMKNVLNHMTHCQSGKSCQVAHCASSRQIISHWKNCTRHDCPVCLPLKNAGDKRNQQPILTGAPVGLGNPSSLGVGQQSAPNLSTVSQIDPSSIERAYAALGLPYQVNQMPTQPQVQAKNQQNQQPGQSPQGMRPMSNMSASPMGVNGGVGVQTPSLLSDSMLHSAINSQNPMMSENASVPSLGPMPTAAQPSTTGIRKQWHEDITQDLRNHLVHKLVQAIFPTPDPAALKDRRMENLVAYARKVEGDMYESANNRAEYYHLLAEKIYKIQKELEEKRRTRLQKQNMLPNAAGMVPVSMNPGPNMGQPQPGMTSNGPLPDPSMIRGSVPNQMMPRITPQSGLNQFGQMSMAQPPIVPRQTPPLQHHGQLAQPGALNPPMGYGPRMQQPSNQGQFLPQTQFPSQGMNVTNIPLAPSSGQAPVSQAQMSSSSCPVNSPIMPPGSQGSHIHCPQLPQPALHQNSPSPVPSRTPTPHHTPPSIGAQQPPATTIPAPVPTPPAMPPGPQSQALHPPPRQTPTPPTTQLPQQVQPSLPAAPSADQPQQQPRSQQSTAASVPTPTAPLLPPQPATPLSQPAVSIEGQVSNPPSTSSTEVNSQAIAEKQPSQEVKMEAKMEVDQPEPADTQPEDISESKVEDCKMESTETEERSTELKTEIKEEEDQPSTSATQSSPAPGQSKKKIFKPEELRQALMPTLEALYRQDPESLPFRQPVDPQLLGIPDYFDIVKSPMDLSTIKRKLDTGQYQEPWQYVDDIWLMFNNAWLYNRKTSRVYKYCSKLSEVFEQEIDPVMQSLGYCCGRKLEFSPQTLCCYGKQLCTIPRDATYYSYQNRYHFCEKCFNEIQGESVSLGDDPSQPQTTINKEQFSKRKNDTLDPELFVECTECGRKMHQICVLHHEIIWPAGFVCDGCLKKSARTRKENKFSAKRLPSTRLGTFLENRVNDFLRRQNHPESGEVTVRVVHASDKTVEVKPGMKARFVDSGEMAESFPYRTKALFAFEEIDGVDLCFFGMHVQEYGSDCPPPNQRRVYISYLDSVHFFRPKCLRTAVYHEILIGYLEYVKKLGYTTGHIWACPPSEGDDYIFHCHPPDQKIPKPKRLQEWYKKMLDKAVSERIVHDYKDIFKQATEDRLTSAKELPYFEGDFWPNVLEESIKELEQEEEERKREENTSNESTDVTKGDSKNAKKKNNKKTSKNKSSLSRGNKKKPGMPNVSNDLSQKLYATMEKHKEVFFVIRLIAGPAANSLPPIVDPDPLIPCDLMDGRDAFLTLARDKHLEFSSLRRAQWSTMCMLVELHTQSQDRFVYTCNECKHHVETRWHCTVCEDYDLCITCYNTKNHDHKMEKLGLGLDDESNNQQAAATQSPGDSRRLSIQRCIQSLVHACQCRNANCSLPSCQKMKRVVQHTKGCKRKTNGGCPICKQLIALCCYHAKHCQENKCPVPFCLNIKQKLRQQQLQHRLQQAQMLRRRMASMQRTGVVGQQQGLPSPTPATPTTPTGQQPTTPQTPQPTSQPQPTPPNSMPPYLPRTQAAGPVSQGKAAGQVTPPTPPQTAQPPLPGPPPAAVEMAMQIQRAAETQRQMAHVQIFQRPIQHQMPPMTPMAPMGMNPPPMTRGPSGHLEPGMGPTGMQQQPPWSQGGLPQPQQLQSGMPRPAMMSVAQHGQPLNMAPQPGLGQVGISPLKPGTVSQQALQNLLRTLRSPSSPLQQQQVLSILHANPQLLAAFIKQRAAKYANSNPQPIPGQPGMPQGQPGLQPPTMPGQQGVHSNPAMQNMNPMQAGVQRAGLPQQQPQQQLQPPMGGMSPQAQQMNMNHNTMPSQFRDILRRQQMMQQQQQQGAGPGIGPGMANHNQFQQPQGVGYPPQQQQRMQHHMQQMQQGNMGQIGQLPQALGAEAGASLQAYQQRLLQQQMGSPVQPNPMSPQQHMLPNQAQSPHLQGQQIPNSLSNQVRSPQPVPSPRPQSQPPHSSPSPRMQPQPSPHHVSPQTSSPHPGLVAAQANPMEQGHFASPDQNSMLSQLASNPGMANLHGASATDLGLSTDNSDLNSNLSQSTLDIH
# Sequence of UniProt Q9BQI3 (Q9BQI3 whole entry, looked up): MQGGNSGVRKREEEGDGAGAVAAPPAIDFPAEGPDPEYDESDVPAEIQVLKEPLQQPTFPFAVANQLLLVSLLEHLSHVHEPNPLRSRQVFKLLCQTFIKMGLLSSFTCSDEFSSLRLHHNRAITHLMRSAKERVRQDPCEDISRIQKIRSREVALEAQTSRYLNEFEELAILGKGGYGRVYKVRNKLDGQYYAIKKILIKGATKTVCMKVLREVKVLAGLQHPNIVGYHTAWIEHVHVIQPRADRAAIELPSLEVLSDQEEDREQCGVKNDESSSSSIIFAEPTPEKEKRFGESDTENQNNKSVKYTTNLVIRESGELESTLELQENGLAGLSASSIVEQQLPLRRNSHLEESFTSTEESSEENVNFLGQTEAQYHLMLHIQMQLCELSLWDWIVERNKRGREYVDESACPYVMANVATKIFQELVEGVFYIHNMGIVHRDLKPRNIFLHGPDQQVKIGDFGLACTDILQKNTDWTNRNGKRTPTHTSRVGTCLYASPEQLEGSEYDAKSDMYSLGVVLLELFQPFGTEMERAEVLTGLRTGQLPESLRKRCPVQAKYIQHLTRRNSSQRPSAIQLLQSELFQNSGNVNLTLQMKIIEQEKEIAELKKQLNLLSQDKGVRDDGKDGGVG
# Sequence of UniProt P48507 (P48507 whole entry, looked up): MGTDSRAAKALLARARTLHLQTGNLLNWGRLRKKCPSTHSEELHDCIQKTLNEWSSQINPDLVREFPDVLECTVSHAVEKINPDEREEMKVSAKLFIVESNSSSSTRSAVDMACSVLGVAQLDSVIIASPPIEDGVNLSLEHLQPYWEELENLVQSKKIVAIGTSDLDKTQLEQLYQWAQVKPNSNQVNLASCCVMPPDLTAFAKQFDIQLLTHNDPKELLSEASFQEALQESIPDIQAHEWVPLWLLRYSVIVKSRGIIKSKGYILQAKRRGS
# Sequence of UniProt Q06210 (Q06210 whole entry, looked up): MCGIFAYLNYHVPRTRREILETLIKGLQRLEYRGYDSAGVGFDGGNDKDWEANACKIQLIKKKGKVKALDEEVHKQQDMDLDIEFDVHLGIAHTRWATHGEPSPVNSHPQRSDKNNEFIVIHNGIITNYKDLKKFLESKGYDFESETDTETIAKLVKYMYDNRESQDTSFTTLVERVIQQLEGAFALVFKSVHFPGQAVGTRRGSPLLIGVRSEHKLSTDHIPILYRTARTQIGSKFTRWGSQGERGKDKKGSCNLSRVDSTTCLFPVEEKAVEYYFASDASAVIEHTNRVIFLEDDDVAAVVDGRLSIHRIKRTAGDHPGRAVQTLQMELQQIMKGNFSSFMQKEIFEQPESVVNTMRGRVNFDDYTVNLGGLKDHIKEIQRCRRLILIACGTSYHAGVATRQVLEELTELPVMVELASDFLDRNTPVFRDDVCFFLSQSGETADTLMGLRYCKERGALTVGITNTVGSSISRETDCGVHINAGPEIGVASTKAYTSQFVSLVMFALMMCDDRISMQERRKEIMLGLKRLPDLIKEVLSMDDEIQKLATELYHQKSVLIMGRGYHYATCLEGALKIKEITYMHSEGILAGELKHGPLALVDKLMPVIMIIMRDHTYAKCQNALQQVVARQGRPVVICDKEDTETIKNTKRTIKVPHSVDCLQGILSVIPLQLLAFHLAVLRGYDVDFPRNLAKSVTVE
# Sequence of UniProt Q9GZT9 (Q9GZT9 whole entry, looked up): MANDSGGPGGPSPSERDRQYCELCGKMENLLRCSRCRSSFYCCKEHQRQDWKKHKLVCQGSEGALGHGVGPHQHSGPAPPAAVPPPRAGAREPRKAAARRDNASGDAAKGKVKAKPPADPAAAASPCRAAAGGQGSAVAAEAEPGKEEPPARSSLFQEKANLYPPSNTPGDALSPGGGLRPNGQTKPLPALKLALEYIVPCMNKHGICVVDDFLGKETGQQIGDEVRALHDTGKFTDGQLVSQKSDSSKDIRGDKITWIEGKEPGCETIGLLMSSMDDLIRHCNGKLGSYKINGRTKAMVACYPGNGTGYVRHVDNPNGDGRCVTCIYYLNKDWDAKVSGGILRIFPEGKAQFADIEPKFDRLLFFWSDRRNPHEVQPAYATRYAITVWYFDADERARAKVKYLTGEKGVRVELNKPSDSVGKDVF
# Sequence of UniProt Q86YP4 (Q86YP4 whole entry, looked up): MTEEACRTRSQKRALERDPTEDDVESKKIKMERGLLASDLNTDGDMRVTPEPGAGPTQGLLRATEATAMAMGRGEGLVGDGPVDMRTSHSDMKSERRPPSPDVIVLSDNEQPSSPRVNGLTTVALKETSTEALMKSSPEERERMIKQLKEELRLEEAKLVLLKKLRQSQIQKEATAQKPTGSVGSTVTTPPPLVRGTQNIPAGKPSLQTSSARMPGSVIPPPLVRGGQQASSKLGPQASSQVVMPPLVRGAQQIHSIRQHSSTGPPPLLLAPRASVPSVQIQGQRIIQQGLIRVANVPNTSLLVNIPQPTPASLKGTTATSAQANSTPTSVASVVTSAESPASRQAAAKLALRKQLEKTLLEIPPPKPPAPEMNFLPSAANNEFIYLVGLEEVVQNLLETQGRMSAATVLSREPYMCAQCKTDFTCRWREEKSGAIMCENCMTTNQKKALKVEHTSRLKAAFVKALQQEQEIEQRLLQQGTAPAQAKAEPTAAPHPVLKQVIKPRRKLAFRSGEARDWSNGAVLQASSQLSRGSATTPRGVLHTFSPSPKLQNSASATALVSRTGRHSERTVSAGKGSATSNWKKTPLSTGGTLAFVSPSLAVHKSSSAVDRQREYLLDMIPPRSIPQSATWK
Target,log2 fold change (nilotinib),log2 fold change [1],log2 fold change (dasatinib),log2 fold change [2],log2 fold change [3],log2 fold change (quisinostat),log2 fold change (tipifarnib),log2 fold change [4],log2 fold change [5],log2 fold change [6]
EGLN1 (UniProt Q9GZT9),0.006,0.007,-0.045,-0.066,0.03,-0.048,-0.05,0.044,0.039,0.006
EIF2B3 (UniProt Q9NR50),0.001,0.001,-0.049,0.009,-0.024,-0.036,-0.013,0.022,-0.008,-0.009
EPHX2 (UniProt P34913),0.097,-0.036,0.005,0.027,0.007,0.02,0.021,-0.036,-0.021,-0.015
"FADS1, A0A0A0MR51",0.065,-0.078,0.04,0.02,0.079,0.004,0.069,0.008,-0.114,0.022
EP300 (UniProt Q09472),0.036,0.037,-0.028,0.081,0.007,0.03,-0.043,0.036,0.023,0.046
FAM83A (UniProt Q86UY5),-0.007,-0.069,-0.028,-0.016,-0.033,-0.088,-0.08,0.034,0.004,-0.019
FBLL1 (UniProt A6NHQ2),0.006,-0.015,-0.048,-0.101,0,-0.07,-0.009,0.026,-0.037,0
ELF2 (UniProt Q15723),0.032,-0.007,-0.105,0.065,0.068,0.026,-0.043,-0.035,-0.02,0.032
FARSB (UniProt Q9NSD9),-0.019,-0.005,-0.019,0.006,0.032,-0.001,0.02,0.027,0.002,-0.014
GFPT1 (UniProt Q06210),0.003,-0.009,-0.013,0.008,0.002,-0.031,-0.006,0.027,-0.003,-0.025
EBP (UniProt Q15125),0.081,-0.016,-0.05,0.018,-0.137,0.038,-0.03,0.042,-0.006,-0.05
EIF2AK1 (UniProt Q9BQI3),-0.006,0.211,-0.027,-0.154,0.078,-0.077,0.007,-0.031,0.062,0.021
EXOC4 (UniProt Q96A65),0.015,-0.012,-0.083,0.015,0.072,-0.009,-0.036,0.053,0.013,-0.068
EXOC5 (UniProt O00471),0.008,-0.025,-0.063,-0.003,0.047,-0.044,0.006,0.014,0.01,0.002
EEF1A1P5 (UniProt Q5VTE0),-0.055,0.005,-0.172,-0.083,0.005,-0.054,0.008,0.016,0.006,-0.013
ERBIN isoform 8 (UniProt Q96RT1),0.012,-0.027,0.051,-0.015,0.018,-0.029,-0.005,0.018,0,0.001
GATAD2A isoform 3 (UniProt Q86YP4),0.041,0.001,0.006,-0.009,0.001,-0.074,-0.009,0.032,0.002,-0.024
GCDH (UniProt Q92947),-0.018,-0.129,0.024,-0.033,-0.022,-0.05,-0.018,-0.07,-0.021,-0.044
FREM2 (UniProt Q5SZK8),-0.108,0.041,-0.071,-0.113,-0.014,-0.223,-0.168,0.048,0.059,0.04
FANCD2 isoform 1 (UniProt Q9BXW9),0.015,-0.002,-0.066,0.048,0,-0.238 (active),-0.037,0.018,0.033,-0.124
EHD2 (UniProt Q9NZN4),0.007,-0.02,-0.018,0.019,-0.084,-0.074,-0.047,0.09,0.029,-0.042
GABPB1 (UniProt Q06547),-0.008,0.012,-0.051,-0.023,0.05,-0.036,0.007,0.031,0.05,0.033
GCLM (UniProt P48507),-0.03,0.016,-0.033,0.013,0.027,0.016,0.007,0,-0.005,-0.005
GGT7 (UniProt Q9UJ14),-0.061,-0.023,-0.083,0.014,-0.012,0.092,-0.008,0.071,0.007,0.02
DYNC1I2 isoform 5 (UniProt Q13409),0.029,0.016,0.008,-0.003,0.001,0.023,-0.011,-0.014,-0.008,-0.01
FANCI (UniProt Q9NVI1),-0.022,-0.011,-0.069,0.028,0.049,-0.065,0.01,0.061,0.027,-0.027
"EPB41, A0A2R8Y6D0",-0.033,0.312,0.091,-0.044,-0.021,-0.017,-0.055,0.043,-0.042,-0.054

# From the supplement of paper PMC10849652
